This is a sample that favours compounds with a hit; in the whole collection about 1.8% have one here.
DSG3 Ab inh: inhibitors of pemphigus antibody binding to DSG3, primary screen, biochemical, bead-based, flow cytometry, scFv-GFP | Desmoglein-3 (Homo sapiens), P32926 | DSG3-coupled beads, scFv-anti-DSG3-GFP binding; hits give low values | binding (percent of control), % at 10 µM | actives 0.48% (n = 310,000) | AID 588358, 2011;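 active = binding more than 3 SD below its plate's average and above zero; inconclusive = below that plate limit but binding exactly zero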;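 note: hits lower antibody fragment binding to DSG3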
Target sequence (P32926 whole entry, looked up, the tested form may be a part): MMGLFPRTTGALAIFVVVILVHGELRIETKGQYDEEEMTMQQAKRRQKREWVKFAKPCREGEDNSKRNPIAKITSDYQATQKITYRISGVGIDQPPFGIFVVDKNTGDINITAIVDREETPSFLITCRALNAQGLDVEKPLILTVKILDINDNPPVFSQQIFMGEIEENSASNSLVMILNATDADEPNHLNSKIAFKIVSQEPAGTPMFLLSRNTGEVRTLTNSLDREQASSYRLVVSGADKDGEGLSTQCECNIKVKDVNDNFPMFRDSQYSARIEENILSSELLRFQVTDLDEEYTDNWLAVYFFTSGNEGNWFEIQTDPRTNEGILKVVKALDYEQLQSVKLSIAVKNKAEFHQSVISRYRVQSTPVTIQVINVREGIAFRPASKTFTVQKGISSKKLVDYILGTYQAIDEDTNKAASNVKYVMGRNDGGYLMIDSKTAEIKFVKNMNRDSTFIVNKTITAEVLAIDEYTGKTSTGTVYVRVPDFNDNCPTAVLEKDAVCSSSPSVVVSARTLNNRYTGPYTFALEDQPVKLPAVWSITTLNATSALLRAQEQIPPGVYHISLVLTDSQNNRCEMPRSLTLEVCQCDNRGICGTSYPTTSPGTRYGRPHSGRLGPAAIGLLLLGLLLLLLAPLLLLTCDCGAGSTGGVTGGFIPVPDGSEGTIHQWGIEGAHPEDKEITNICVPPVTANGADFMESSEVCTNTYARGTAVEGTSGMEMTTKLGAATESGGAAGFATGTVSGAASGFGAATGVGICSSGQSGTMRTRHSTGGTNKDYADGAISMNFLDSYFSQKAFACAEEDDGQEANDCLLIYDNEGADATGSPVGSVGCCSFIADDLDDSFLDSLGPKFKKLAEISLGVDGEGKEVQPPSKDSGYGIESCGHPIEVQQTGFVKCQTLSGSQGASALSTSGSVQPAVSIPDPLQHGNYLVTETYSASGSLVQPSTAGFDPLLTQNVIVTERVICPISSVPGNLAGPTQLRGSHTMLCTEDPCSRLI
HDAC3 inhib: HDAC3 deacetylase inhibitors, primary screen, biochemical, fluorescence, cell-free homogeneous; Histone deacetylase 3 (Homo sapiens), O15379; recombinant HDAC3, fluorogenic peptide/trypsin coupled; inhibition, % at 8.3 µM; actives 0.15% (n = 320,000); AID 2718, 2010; in the data active = inhibition above about 26%, passing the limit was not always enough; inconclusive = no clear call, values can overlap the other calls
LANA-H2A inh: blockers of LANA interaction with H2A/H2B – biochemical, FP readout, HTS, primary screen. cell-free LANA-H2A/H2B peptide, fluorescence polarization. inhibition, % (concentration not given with the values). actives 0.6% (n = 320,000); in the data active = inhibition mostly above about 10%, no sharp cut-off; inactive = mostly below about 6.7%
VLA-4 inh: inhibition in human VLA-4 binding assay, primary screen, VLA-4 allosteric modulator project, MLPCN library, flow cytometry, VLA-4 expressing cells | inhibition, % (about 7 µM as worked out from the volumes in the protocol) | ligand binding flow cytometry | actives 0.2% (n = 330,000)
GRK2 inh: compounds blocking aptamer binding on GRK2 – biochemical, human GRK2, bead flow cytometry, HTS, primary screen. FAM-aptamer displacement from GRK2. Beta-adrenergic receptor kinase 1 (Homo sapiens), P25098. inhibition of aptamer binding, % at 10 µM. actives 0.59% (n = 330,000);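 active = inhibition of aptamer binding above 40%, roughly 3 SD of noise, on plates passing a quality check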;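 note: median bead fluorescence of bound FAM aptamer so fluorescent compounds give negative values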
PKD1 inh: inhibitors of human PKD1 kinase, biochemical, fluorescence polarization | Serine/threonine-protein kinase D1 (Homo sapiens), Q15139 | PKD1 kinase fluorescence polarization assay | inhibition, % (no concentration beside the values) | actives 0.056% (n = 200,000)
GRK2 inh confirm: GRK2 aptamer-displacing inhibitors, retest, confirmation, biochemical, cherry pick 1, bead flow cytometry; aptamer displacement, % at 10 µM; actives 4% (n = 2,000); shares compounds with GRK2 inh; bead-bound GRK2, FAM-aptamer displacement;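 active = aptamer displacement above 40%, near three times the noise of non-fluorescent compounds, on plates passing quality checks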;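 note: negative values mostly reflect intrinsic compound fluorescence rather than true enhancement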
Aptamer quench: fluorescent aptamer quenching in GRK2 counter-screen dose response | shares compounds with GRK2 inh | Fluorescent RNA aptamer beads, flow cytometry; hits give high values | fluorescence change (kMESF span), kMESF (test concentration not listed) | 110 tested, under 10 active | AID 504521;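 active = compounds whose bead fluorescence drops by more than 37 kMESF across the dose range, marking them as dye quenchers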
FAM quench CP1: quenches fluorescent RNA aptamer, GRK2 hit artifact; fluorescence response (% of DMSO), % at 10 µM; 2,000 tested, under 10 active; AID 504580; Carboxyfluorescein RNA aptamer on beads, flow cytometry quenching; hits give low values; shares compounds with GRK2 inh;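 active = compounds that quench the bead-bound fluorescent RNA probe, cutting fluorescence to under half of the solvent control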;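 note: counterscreen run without GRK2 so only probe quenching by compound is measured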
GRK2 CP2: GRK2 aptamer-displacing inhibitors, hit retest, confirmation, biochemical, cherry pick 2, bead flow cytometry; bead-bound GRK2, FAM-aptamer displacement; 360 tested, under 10 active; AID 504782, 2011; shares compounds with GRK2 inh; inhibition of aptamer binding, % at 10 µM;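 active = inhibition of aptamer binding above 40%, about triple the noise seen with nonglowing compounds, on plates passing quality control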;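 note: negative values mostly come from compounds that fluoresce themselves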
FAM quench CP2: quenches fluorescent RNA aptamer, GRK2 hit artifact; shares compounds with GRK2 inh; carboxyfluorescein RNA aptamer beads, flow cytometry quenching; hits give low values; fluorescence response vs DMSO, % at 10 µM; 360 tested, under 10 active;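 active = response vs DMSO under 50%, meaning signal dropped by over half, treated as fluorescence quencher; inconclusive = no clear call, values can overlap the other calls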;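 note: labelled aptamer on streptavidin beads without GRK2 as a quench counter-screen; 100% = bead fluorescence of DMSO wells and lower means quenching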
Numbers without * were called inactive; u = inconclusive; x = no result shown. Cut-off read from the data, not from the text of the source, unless noted: active = inhibition above about 50%; inactive = the rest.

SMILES | DSG3 Ab inh | HDAC3 inhib | LANA-H2A inh | VLA-4 inh | GRK2 inh | PKD1 inh | GRK2 inh confirm | FAM quench CP1 | others
COc1ccc(CCNC(=O)CSc2nc3ncccc3[nH]2)c(OC)c1 | 99 | 6 | 1 | 8 | 0 | x | x | x
CCOC(=O)CCCCCC(=O)Nc1ccc2c(c1)CC(=O)N([C@H](C)CO)C[C@H](C)[C@H](CN(C)S(=O)(=O)c1ccc(OC)cc1)O2 | 106 | 5 | 11 | -6 | 5 | x | x | x
C/C(=N\NC(=O)c1ccc(N2CCCC2=O)cc1)c1ccncc1 | 99 | 1 | -1 | 1 | 1 | x | x | x
COc1ccc(-c2cc(C(=O)N(C)Cc3nc4ccccc4c(=O)[nH]3)c3ccccc3n2)cc1OC | 93 | -2 | 1 | 13 | 29 | x | 0 | 101
COc1cccc(C(=O)NCc2ccc3c(c2)cc(C)n3C)c1 | 82* | -1 | -5 | -16 | 84* | -11 | 0 | 96
Cc1[nH]c(=S)c(C#N)c(C)c1CC(=O)c1ccc(Br)cc1 | 101 | 1 | 3 | 3 | 0 | x | x | x
COCc1nnc(NC(=O)CCS(=O)(=O)c2ccccc2)s1 | 102 | -1 | 4 | -2 | 6 | x | 7 | 98
COc1ccc(OCCN2CCCC2)cc1Nc1nnc(Cl)c(Nc2ccccc2S(C)(=O)=O)n1 | 99 | x | x | x | x | x | x | x
CC(C)(C)C1CCC(C(=O)OCC(=O)N2CCN(C(=O)c3ccco3)CC2)CC1 (stereo unspecified) | 109 | 1 | 3 | -3 | 2 | 3 | x | x
Cc1ccc(-n2nc(C)c(C(=O)Nc3cccc(C(=O)NC4CC4)c3)n2)c(C)c1 | 98 | 11 | -5 | 1 | 0 | x | -1 | 103
CC(=O)c1c(C)[nH]c(C(=O)N2CCN(S(=O)(=O)c3ccc(C)cc3C)CC2)c1C | x | 6 | 1 | 15 | 0 | x | x | x
O=C(Oc1cc(=O)oc2ccccc12)c1ccccc1 | 101 | 3 | -1 | 42 | 100* | 15 | -1 | 92
CN(CC(=O)Nc1cccc(F)c1)C(=O)CCc1nc2sc3c(c2c(=O)[nH]1)CCCC3 | 100 | -3 | -2 | 2 | 11 | x | 1 | 98
CCOC(=O)CC(NS(=O)(=O)c1ccc2[nH]cc(C(=O)O)c(=O)c2c1)c1ccc(OCC)c(OC)c1 (stereo unspecified) | 96 | 2 | -1 | -6 | 89* | x | 70* | 100 | Aptamer quench=-122
CC(OCC(O)CN1CCCCC1CCO)c1ccc(Cl)cc1 (stereo unspecified) | 111 | -4 | -2 | -1 | 75* | x | -7 | 93
CCCc1nnc(NC(=O)c2cc3ccccc3oc2=O)s1 | 113 | -12 | 0 | 14 | 4 | -2 | x | x
C[C@@H]1COC(=O)[C@@H](CC(=O)OC(C)(C)C)C/C=C\C[C@@H](CC(=O)NCCO)C(=O)N1 | 96 | x | x | 28 | 0 | x | x | x
COc1ccccc1CC(=O)NCC(c1ccco1)N1CCCCC1 (stereo unspecified) | 98 | 0 | -6 | -21 | 0 | 2 | x | x
CCNc1nc(NCC)n2c(SCC(=O)Nc3ccc(C)c(C)c3)nnc2n1 | 98 | x | x | 0 | 78* | x | 57* | 155 | Aptamer quench=-6.6
N#Cc1cc(Oc2ccc3ccccc3c2)c(-n2nnc3ccccc32)cc1C#N | 97 | 0 | -9 | 10 | 0 | -8 | x | x
COc1ccc(CCNC(=O)CCC(=O)N2CCOc3ccc(C)cc32)cc1OC | 90 | -1 | -1 | 17 | 0 | x | x | x
O=C(CC1CCCCC1)NCc1nc(-c2ccccc2)no1 | 105 | x | -3 | -2 | 2 | x | x | x
O=C(NN=C(Cc1ccccc1)Cc1ccccc1)c1ccccc1F | 121 | 0 | 4 | 2 | 86* | 3 | 1 | 101
CCN(C(=O)CN1CCc2ccccc21)c1c(N)n(Cc2ccccc2)c(=O)[nH]c1=O | 100 | -1 | 0 | 4 | 0 | 6 | -1 | 99
CN(CC(=O)Nc1ccc(N2CCOCC2)cc1)C(=O)CCc1ccccc1Cl | 101 | x | 0 | 6 | 0 | x | -1 | 98
SMILES | DSG3 Ab inh | HDAC3 inhib | LANA-H2A inh | VLA-4 inh | GRK2 inh | PKD1 inh | GRK2 inh confirm | FAM quench CP1 | others
CC(C)Cn1c(CN(C)Cc2ccccc2)nc2c1c(=O)n(C)c(=O)n2C | 93 | x | -3 | 10 | 76* | -5 | -4 | 98
C[C@]12C=CC(=O)C=C1CC[C@@H]1[C@@H]2C(=O)C[C@@]2(C)[C@H]1CC[C@]2(O)C(=O)COC(=O)CCC(=O)O | 88 | 2 | 0 | 37 | 78* | x | 1 | 97
CCOC(=O)C1CCCCN1Cc1cccc(F)c1 (stereo unspecified) | 95 | -8 | -1 | 9 | 2 | 4 | x | x
CCOC(=O)C1CCCCN1Cc1ccc(F)cc1 (stereo unspecified) | 101 | 4 | 0 | 2 | 75* | -4 | 0 | 102
O=C(O)C1CC=C(Cl)CC1C(=O)NC1CCCCC1 (stereo unspecified) | x | -7 | 3 | 2 | 0 | x | x | x
Cc1ccc(NC(=O)CN2C(=O)N/C(=C/c3cccn3-c3ccc(C(=O)O)cc3)C2=O)cc1 | x | 6 | 1 | 28 | 96* | -3 | 86* | 95 | Aptamer quench=-0.9
O=C(Oc1ccc(C(=S)N2CCOCC2)cc1)c1cccc(Cl)c1 | 95 | -10 | -2 | -1 | 3 | x | x | x
Cc1ccc(C(CNS(=O)(=O)c2ccccc2)N2CCN(C)CC2)cc1 (stereo unspecified) | 95 | -2 | 9 | -3 | 0 | x | x | x | GRK2 CP2=6;FAM quench CP2=99
COc1cc(/C=C2\SC(=S)N(NC(C)=O)C2=O)ccc1OC(=O)c1ccco1 | 91 | 27* | 1 | 0 | 0 | x | 2 | 95
CN(C)CCCn1cnc2c1c(=O)[nH]c(=O)n2Cc1ccccc1 | 110 | 5 | 1 | 4 | 99* | x | -1 | 92

Screens from PubChem.
